From the supplement of paper PMC10849652
Targets with a hit are over-represented here; the source holds about 7,900 in all. About 0.6% of all pairs of compound and target were hits. Unmarked numbers belong to inactive results.

How the values were obtained:
Test in all cases: log2 fold change, soluble protein after heating vs DMSO (PISA); higher = thermal stabilisation; K562 cells, 10 uM, 30 min; active = over 0.2 and 3.5 SD of the protein, either way, in both replicates (recomputed)
[1] = compound: CC[C@@H]1C(=O)N(C)c2cnc(Nc3ccc(C(=O)NC4CCN(C)CC4)cc3OC)nc2N1C1CCCC1
How it was run: (§1)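 Thermal stability values are relative to control samples and come from duplicates. They are expressed as log2 fold changes. For measurement, K562 cells (2×10^6 cells/mL) received 10 μM compound for 30 min, and aliquots were heated for 3 min over 48°C-58°C, pooled, and extracted at 4°C in PBS with 0.5% NP-40. Soluble protein, the supernatant after 21,000xg for 90 min, was quantified by TMTpro 16plex LC-MS/MS with equalised channel sums.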

volasertib = compound: CC[C@@H]1C(=O)N(C)c2cnc(Nc3ccc(C(=O)N[C@H]4CC[C@H](N5CCN(CC6CC6)CC5)CC4)cc3OC)nc2N1C(C)C [volasertib]
How it was run: as §1

[2] = compound: CC[C@H](C)N1C=C(C2=C(C=C(C=C21)C3=CN=C(C=C3)N4CCNCC4)C(=O)NCC5=C(C=C(NC5=O)C)C)C
How it was run: as §1

epoxomicin = compound: CC[C@H](C)[C@@H](C(=O)N[C@@H]([C@@H](C)O)C(=O)N[C@@H](CC(C)C)C(=O)[C@]1(CO1)C)NC(=O)[C@H]([C@@H](C)CC)N(C)C(=O)C [epoxomicin]
How it was run: as §1

[3] = compound: CCn1c(C(=O)N(C2CC2)C2CC2)cc2c3c(ncn3C)c(Nc3cc(C)n(C)n3)nc21
How it was run: as §1

[4] = compound: CCn1cc(-c2ccnc3[nH]c(-c4cccc(CN(C)C)c4)cc23)c(-c2ccc(NC(=O)N(C)C)cc2)n1
How it was run: as §1

[5] = compound: CN(C)CC(=O)Nc1ccc2[nH]c(=O)c3ccccc3c2c1
How it was run: as §1

rosiglitazone = compound: CN(CCOC1=CC=C(C=C1)C[C@H]2C(=O)NC(=O)S2)C3=CC=CC=N3 (racemic) [rosiglitazone]
How it was run: as §1

[6] = compound: CN1C2=C(C3=C1C(=O)N(N=C3)CC4=CC(=CC=C4)N)SC(=C2)S(=O)C
How it was run: as §1

[7] = compound: CN1CCC(CNc2ccc3ncc(-c4cccc(OC(F)(F)F)c4)n3n2)CC1
How it was run: as §1

saracatinib = compound: CN1CCN(CCOc2cc(OC3CCOCC3)c3c(Nc4c(Cl)ccc5c4OCO5)ncnc3c2)CC1 [saracatinib]
How it was run: as §1

sotrastaurin = compound: CN1CCN(c2nc(C3=C(c4c[nH]c5ccccc45)C(=O)NC3=O)c3ccccc3n2)CC1 [sotrastaurin]
How it was run: as §1

alvocidib = compound: CN1CC[C@H](c2c(O)cc(O)c3c(=O)cc(-c4ccccc4Cl)oc23)[C@H](O)C1 [alvocidib]
How it was run: as §1

Tubastatin A = compound: CN1CCc2c(c3ccccc3n2Cc2ccc(C(=O)NO)cc2)C1 [Tubastatin A]
How it was run: as §1

[8] = compound: CNC(=O)C1=CC=CC=C1NC2=NC(=NC=C2Cl)NC3=C(C=C(C=C3)N4CCOCC4)OC
How it was run: as §1

defactinib = compound: CNC(=O)c1ccc(Nc2ncc(C(F)(F)F)c(NCc3nccnc3N(C)S(C)(=O)=O)n2)cc1 [defactinib]
How it was run: as §1

rucaparib = compound: CNCc1ccc(-c2[nH]c3cc(F)cc4c3c2CCNC4=O)cc1 [rucaparib]
How it was run: as §1

[9] = compound: CNc1nc(-c2ccc3c(N)n[nH]c3c2)cc(N2C[C@@H](C(=O)NC3CCCCC3)CC[C@H]2C)n1
How it was run: as §1

encorafenib = compound: COC(=O)N[C@@H](C)CNc1nccc(-c2cn(C(C)C)nc2-c2cc(Cl)cc(NS(C)(=O)=O)c2F)n1 [encorafenib]
How it was run: as §1

[10] = compound: COC(=O)[C@H](CCSC)NC(=O)C1=C(C=C(C=C1)NC[C@H](CS)N)C2=CC=CC=C2
How it was run: as §1

Chain of UniProt Q49A26 (Q49A26 whole entry, looked up): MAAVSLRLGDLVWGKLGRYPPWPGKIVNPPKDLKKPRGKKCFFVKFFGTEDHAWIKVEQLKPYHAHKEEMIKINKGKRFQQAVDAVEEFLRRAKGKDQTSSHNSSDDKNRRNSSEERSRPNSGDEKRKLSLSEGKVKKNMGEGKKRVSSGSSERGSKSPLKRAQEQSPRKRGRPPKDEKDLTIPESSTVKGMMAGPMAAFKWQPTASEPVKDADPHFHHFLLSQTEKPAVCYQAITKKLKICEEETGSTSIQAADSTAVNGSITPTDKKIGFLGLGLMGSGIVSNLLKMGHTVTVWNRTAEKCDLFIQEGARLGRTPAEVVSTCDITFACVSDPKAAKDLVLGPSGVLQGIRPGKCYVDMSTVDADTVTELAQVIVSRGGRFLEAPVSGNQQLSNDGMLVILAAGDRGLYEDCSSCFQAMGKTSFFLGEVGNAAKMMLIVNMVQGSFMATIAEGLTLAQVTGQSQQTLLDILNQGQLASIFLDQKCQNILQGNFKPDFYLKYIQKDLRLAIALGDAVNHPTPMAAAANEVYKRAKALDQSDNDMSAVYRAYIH
Chain of UniProt P22570 (P22570 whole entry, looked up): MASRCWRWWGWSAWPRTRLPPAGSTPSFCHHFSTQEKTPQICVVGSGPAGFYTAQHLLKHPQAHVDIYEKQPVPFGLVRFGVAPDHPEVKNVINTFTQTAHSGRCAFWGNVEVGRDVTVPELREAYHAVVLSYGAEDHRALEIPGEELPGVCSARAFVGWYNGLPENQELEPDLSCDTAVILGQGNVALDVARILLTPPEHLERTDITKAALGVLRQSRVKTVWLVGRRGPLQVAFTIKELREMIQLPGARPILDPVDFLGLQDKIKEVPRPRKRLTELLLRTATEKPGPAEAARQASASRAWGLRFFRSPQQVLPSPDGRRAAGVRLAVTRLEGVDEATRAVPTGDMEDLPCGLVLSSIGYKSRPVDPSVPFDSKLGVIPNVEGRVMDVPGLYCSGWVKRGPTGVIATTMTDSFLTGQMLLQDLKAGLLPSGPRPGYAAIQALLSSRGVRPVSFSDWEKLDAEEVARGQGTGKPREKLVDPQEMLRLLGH
Chain of UniProt Q5JWF2 (Q5JWF2 whole entry, looked up): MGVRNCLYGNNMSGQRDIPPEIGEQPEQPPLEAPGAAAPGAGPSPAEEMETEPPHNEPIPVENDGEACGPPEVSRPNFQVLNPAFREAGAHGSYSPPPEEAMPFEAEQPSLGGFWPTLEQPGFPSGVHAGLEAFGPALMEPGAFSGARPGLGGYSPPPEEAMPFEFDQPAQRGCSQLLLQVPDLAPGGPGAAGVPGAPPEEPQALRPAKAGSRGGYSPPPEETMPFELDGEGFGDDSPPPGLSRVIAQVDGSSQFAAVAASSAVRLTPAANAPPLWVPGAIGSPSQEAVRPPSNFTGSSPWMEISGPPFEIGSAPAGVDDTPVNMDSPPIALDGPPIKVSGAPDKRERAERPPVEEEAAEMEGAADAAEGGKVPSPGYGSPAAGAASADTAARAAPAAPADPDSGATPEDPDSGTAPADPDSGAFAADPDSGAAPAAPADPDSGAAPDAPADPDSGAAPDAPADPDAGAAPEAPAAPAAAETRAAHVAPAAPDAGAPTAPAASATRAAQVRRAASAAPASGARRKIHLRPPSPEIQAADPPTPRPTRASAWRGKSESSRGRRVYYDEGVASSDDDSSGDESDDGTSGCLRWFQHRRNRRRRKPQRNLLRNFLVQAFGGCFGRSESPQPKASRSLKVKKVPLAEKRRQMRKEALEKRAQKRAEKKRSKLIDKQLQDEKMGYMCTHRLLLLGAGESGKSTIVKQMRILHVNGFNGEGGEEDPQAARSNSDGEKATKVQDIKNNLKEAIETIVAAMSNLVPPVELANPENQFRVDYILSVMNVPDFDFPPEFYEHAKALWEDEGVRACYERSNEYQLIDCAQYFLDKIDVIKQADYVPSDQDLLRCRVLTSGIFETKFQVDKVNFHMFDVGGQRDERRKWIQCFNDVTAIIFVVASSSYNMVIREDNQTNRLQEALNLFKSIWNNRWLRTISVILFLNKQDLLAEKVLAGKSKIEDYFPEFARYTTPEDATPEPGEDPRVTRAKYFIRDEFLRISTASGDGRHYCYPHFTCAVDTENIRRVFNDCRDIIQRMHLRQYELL
Chain of UniProt Q9UJY4 (Q9UJY4 whole entry, looked up): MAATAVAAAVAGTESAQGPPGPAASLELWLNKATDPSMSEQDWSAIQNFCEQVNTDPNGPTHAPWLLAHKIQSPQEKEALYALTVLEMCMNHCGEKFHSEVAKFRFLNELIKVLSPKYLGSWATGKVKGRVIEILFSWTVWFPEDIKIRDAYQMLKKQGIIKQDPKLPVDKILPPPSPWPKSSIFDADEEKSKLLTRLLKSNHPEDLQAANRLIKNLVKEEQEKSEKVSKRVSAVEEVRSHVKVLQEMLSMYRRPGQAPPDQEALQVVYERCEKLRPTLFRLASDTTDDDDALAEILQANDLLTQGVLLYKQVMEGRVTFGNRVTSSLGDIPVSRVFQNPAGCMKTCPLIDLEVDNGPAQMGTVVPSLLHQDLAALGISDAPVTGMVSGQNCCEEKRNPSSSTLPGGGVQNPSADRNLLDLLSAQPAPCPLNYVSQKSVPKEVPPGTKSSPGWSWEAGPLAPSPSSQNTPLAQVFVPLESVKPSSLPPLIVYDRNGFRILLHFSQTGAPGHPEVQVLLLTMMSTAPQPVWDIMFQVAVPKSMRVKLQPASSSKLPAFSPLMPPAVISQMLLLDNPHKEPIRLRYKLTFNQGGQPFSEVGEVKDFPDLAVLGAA
Chain of UniProt O60725 (O60725 whole entry, looked up): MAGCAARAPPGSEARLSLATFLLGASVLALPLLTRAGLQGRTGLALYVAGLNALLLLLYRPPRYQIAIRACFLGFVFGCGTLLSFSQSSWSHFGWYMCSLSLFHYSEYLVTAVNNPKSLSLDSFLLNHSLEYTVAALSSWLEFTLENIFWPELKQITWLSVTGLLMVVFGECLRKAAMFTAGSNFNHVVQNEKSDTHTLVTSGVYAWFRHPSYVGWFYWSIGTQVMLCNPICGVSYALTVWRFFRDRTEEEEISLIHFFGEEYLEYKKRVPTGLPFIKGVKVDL
Chain of UniProt Q92769 (Q92769 whole entry, looked up): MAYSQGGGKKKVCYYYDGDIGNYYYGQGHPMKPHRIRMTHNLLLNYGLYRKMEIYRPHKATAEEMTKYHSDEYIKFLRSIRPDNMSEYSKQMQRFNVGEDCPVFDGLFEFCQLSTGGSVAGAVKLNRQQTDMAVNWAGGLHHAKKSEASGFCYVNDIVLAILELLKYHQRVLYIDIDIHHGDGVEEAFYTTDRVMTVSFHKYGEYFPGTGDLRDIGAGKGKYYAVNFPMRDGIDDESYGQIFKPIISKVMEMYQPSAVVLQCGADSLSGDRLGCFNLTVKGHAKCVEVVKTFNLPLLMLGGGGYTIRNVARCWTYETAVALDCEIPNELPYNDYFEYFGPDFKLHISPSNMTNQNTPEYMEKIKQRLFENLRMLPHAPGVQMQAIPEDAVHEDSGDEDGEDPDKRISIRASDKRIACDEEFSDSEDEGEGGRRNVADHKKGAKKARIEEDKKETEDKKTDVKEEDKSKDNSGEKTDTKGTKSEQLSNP
Chain of UniProt O14976 (O14976 whole entry, looked up): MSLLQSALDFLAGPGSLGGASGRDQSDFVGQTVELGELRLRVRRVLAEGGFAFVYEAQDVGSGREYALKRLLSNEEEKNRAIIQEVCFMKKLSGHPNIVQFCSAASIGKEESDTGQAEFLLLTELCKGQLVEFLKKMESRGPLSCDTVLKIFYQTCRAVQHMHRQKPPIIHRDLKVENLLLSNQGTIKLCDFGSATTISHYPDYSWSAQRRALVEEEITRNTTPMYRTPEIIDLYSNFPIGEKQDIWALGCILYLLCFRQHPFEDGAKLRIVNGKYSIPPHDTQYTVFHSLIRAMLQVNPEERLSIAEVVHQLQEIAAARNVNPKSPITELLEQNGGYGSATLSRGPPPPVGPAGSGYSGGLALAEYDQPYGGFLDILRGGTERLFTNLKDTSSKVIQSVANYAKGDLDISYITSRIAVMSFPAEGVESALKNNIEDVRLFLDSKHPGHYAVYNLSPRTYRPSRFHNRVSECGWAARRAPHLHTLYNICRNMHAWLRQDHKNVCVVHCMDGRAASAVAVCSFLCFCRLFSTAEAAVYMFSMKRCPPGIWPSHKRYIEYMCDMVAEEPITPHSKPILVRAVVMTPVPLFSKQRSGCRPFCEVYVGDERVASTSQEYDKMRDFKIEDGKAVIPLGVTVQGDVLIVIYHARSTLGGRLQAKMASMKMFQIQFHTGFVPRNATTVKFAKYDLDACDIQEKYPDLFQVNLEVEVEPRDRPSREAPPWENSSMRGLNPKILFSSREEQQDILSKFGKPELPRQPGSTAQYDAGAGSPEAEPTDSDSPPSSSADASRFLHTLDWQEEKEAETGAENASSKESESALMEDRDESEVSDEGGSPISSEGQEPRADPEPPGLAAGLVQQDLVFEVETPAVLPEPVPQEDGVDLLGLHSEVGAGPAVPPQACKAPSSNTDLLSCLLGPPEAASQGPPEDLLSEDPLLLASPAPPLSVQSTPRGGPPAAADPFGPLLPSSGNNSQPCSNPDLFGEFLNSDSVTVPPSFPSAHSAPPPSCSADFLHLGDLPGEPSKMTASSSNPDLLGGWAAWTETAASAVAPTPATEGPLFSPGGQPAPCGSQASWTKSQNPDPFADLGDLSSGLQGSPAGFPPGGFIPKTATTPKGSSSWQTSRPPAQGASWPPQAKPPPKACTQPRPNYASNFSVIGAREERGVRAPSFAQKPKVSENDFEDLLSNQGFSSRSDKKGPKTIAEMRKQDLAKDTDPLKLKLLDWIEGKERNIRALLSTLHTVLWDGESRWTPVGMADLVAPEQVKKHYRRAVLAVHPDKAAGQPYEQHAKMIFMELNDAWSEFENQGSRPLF
Chain of UniProt P30711 (P30711 whole entry, looked up): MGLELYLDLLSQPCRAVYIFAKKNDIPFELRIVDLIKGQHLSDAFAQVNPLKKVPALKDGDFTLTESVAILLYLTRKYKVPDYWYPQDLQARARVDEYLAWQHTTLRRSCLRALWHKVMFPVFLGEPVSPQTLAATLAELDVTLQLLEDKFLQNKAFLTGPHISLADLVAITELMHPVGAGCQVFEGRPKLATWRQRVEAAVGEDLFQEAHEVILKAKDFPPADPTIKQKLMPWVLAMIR

Row | Target | log2 fold change [1] | log2 fold change (volasertib) | log2 fold change [2] | log2 fold change (epoxomicin) | log2 fold change [3] | log2 fold change [4] | log2 fold change [5] | log2 fold change (rosiglitazone) | log2 fold change [6] | log2 fold change [7] | log2 fold change (saracatinib) | log2 fold change (sotrastaurin) | log2 fold change (alvocidib) | log2 fold change (Tubastatin A) | log2 fold change [8] | log2 fold change (defactinib) | log2 fold change (rucaparib) | log2 fold change [9] | log2 fold change (encorafenib) | log2 fold change [10]
1 | GNAS (UniProt Q5JWF2) | 0.125 | 0.164 | 0.032 | 0.011 | 0.016 | 0 | -0.02 | 0.006 | -0.03 | 0.057 | -0.023 | 0.036 | 0.025 | 0.011 | -0.004 | 0.012 | 0.029 | 0.069 | 0.021 | -0.041
2 | GAK (UniProt O14976) | 0.673 | 1.35 | -0.401 | -0.046 | 0.096 | 0.11 | 0.382 | – | -0.038 | 0.95 | 1.06 | -0.066 | 1.14 | 0.011 | 1.11 | 0.658 | 0.237 | 0.402 | -0.17 | -0.266
3 | GGA2 (UniProt Q9UJY4) | 0.022 | 0.059 | 0.038 | -0.033 | 0.005 | – | -0.021 | 0.083 | -0.02 | – | -0.054 | 0.053 | -0.034 | -0.088 | -0.025 | 0.025 | -0.064 | -0.054 | 0.068 | 0.122
4 | HAX1 (UniProt O00165) | -0.087 | -0.393 (active) | -0.011 | -0.018 | -0.031 | 0.084 | 0.05 | 0.023 | 0.012 | -0.584 (active) | -0.067 | -0.106 | -0.015 | 0.015 | -0.14 | -0.008 | 0.082 | 0.051 | 0.045 | -0.013
5 | IFI30 (UniProt P13284) | -0.443 (active) | -0.436 (active) | 0.038 | -0.014 | -0.096 | -0.098 | -0.021 | -0.061 | -0.06 | -0.448 (active) | 0.224 | 0.063 | -0.003 | -0.028 | -0.02 | -0.048 | 0.006 | 0.144 | 0.009 | 0.042
6 | HMG20A (UniProt Q9NP66) | 0.083 | -0.155 | 0.029 | -0.107 | -0.031 | 0 | 0.053 | 0.017 | 0.143 | -0.003 | 0.038 | -0.106 | -0.075 | 0.018 | 0.005 | 0.029 | -0.323 | -0.015 | -0.109 | -0.009
7 | HDAC2 (UniProt Q92769) | 0.024 | -0.051 | 0.026 | -0.049 | -0.049 | -0.001 | -0.003 | 0 | -0.041 | 0.056 | -0.001 | -0.02 | -0.091 | 0.907 (active) | -0.113 | -0.035 | -0.006 | -0.015 | -0.046 | -0.006
8 | GABPA (UniProt Q06546) | -0.017 | -0.304 (active) | 0.079 | 0.007 | -0.083 | -0.07 | 0.037 | 0.076 | -0.026 | -0.174 | -0.065 | -0.086 | -0.134 | 0.087 | -0.063 | -0.064 | -0.015 | 0.018 | 0.019 | 0.011
9 | GHDC (UniProt Q8N2G8) | -0.075 | -0.053 | -0.063 | -0.021 | 0.011 | -0.024 | 0.009 | 0.008 | -0.053 | -0.041 | 0.003 | 0.085 | -0.029 | -0.032 | 0.014 | -0.033 | 0.006 | -0.007 | 0.001 | 0.02
10 | ICMT (UniProt O60725) | 0.202 | 0.138 | -0.027 | -0.029 | 0.073 | – | 0.061 | 0.033 | -0.051 | – | -0.105 | 0.025 | – | -0.065 | 0.061 | -0.034 | 0.037 | 0.235 | -0.144 | 0.062
11 | HDAC7 isoform 5 (UniProt Q8WUI4) | 0.051 | 0.01 | 0.007 | 0.016 | -0.031 | -0.058 | 0.059 | 0.011 | -0.053 | -0.123 | -0.04 | -0.048 | -0.185 | – | -0.2 | -0.011 | -0.033 | 0 | -0.016 | 0.012
12 | FDXR isoform 7 (UniProt P22570) | 0.052 | 0.003 | 0.025 | 0.059 | 0.01 | -0.144 | 0.012 | 0.035 | -0.097 | -0.387 (active) | -0.027 | 0.116 | -0.058 | -0.01 | -0.012 | -0.115 | -0.035 | 0.034 | -0.034 | -0.023
13 | GLYR1 (UniProt Q49A26) | 0.099 | 0.054 | 0.026 | -0.074 | -0.047 | 0.026 | -0.038 | -0.292 | -0.019 | 0.041 | 0.007 | 0.028 | 0.14 | -0.077 | 0.021 | -0.029 | 0.211 | 0.04 | -0.044 | -0.033
14 | HEATR5B (UniProt Q9P2D3) | -0.053 | -0.19 | 0.083 | -0.058 | -0.041 | 0.018 | -0.009 | 0.003 | -0.017 | -0.015 | 0.043 | 0.008 | -0.023 | 0.016 | 0.022 | -0.099 | 0.028 | 0.015 | 0.041 | -0.006
15 | FAM91A1 (UniProt Q658Y4) | 0.062 | 0.221 | -0.007 | -0.675 (active) | -0.08 | -0.015 | -0.003 | 0.037 | 0.001 | 0.233 (active) | 0.055 | -0.049 | -0.037 | 0.005 | 0.059 | 0 | -0.015 | 0.002 | 0.05 | -0.025
16 | GSTT1 (UniProt P30711) | 0.02 | -0.057 | -0.038 | 0.203 | -0.019 | 0.019 | -0.034 | -0.024 | -0.058 | -0.002 | -0.011 | – | -0.023 | 0.015 | -0.029 | -0.027 | 0.028 | 0 | 0.023 | -0.062
